From PubChem BioAssay (NCI) come the findings set out here.

What all share (assay): NCI-60 one-dose screen, 48 h (100 = growth as untreated, 0 = no growth, -100 = all killed)
Common to all, as to conditions: 10 µM unless noted

Experiment [1] relates to SR leukemia.
The test system of experiment [2] is RPMI-8226 leukemia.
For experiment [3], the system named is OVCAR-8 ovarian.
For experiment [4], the system named is OVCAR-5 ovarian.
Experiment [5] concerns OVCAR-4 ovarian.
Experiment [6] relates to SK-OV-3 ovarian.
In experiment [7] the test system is IGROV1 ovarian.
Experiment [8] concerns OVCAR-3 ovarian.
For experiment [9], the system named is HS 578T breast.
Experiment [10] concerns T-47D breast.
In experiment [11] the test system is BT-549 breast.
In experiment [12] the test system is MDA-MB-435 melanoma.
Experiment [13] deals with SW-620 colon.
Experiment [14] relates to MCF7 breast.
In experiment [15] the test system is HCT-116 colon.
Experiment [16] deals with HCC-2998 colon.
The subject of experiment [17] is KM12 colon.
Experiment [18] has as its system NCI/ADR-RES ovarian.

Compounds without any hit were thinned out: in the full panel of roughly 83,000, 20% have a hit.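 In brief: 96-well plates, 48 h treatment, single concentration, percent growth endpoint.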 Activity calls are given as the source filed them. How the source made its calls: active means growth percent below 10; inactive means the rest.

In the case of `c1ccc(CN2C(c3ccccc3)=Nc3ccccc3C2c2c[nH]c3ccccc23)cc1` (stereo unspecified), the growth was -17.8% (active) in [1]; 4.99% (active) in experiment [2]; 44.4% (inactive) in [3]; 60.7% (inactive) in experiment [4]; 27.1% (inactive) in [5]; 71.6% (inactive) in experiment [6]. For the same compound, the growth in [7] was 19.3% (inactive); in experiment [8] it was 57.6% (inactive); in [9], 52.3% (inactive); in experiment [10], 27.8% (inactive); in experiment [11], 96.3% (inactive); in experiment [12], 39.2% (inactive). The growth in experiment [13] was 27.1% (inactive); in experiment [14], 23.5% (inactive); in experiment [15], 14.3% (inactive); in [16], 41.8% (inactive); in experiment [17] it was 56.8% (inactive).

Turning to `C/C(=N\Nc1cc(C)c2ccccc2n1)c1ccccn1`, the growth in experiment [1] is 1.94% (active); in experiment [2], -24% (active); in experiment [3], -23.3% (active); in experiment [4], 20.6% (inactive); in experiment [5], -8.85% (active); in experiment [6], 22.3% (inactive). Also, the growth in experiment [7] is -26.7% (active); in experiment [8], -0.251% (active); in experiment [9] it was 35.6% (inactive); in [18], -8.13% (active); in experiment [10], 16.5% (inactive); in experiment [11] it was 24.1% (inactive). In addition, the growth in experiment [12] was -90.9% (active); in [13], 7.9% (active); in [14] it was -82.9% (active); in [15], -76.2% (active); in [17], 4.67% (active).

For the compound `COc1cc2nc(Cl)nc(Nc3cccc(C(=O)/C=C/c4ccc(F)cc4)c3)c2cc1OC`, the growth is 12.2% (inactive) in experiment [1]; -18.1% (active) in [2]; 67.3% (inactive) in [3]; 68.2% (inactive) in experiment [4]; 64.9% (inactive) in experiment [5]; 106% (inactive) in experiment [6]. Also, the growth in [7] is 51% (inactive); in experiment [8], 43.4% (inactive); in experiment [9], 101% (inactive); in [18] it was 51.6% (inactive); in experiment [10], 67.6% (inactive); in [11], 61.4% (inactive). The growth was 39.4% (inactive) in experiment [12]; 2.24% (active) in experiment [13]; 23.8% (inactive) in experiment [14]; -41.2% (active) in experiment [15]; 28.4% (inactive) in experiment [17].

On to `c1ccc(C2Cc3ccccc3C2=NC2CCCCC2)cc1` (stereo unspecified), for which the growth was 91.1% (inactive) in [1]; 100% (inactive) in [2]; 107% (inactive) in experiment [3]; 90.8% (inactive) in experiment [4]; 102% (inactive) in experiment [5]; 110% (inactive) in experiment [6]. Further, the growth in experiment [7] is 112% (inactive); in experiment [8], 121% (inactive); in [9] it was 113% (inactive); in [18], 113% (inactive); in experiment [10], 93.5% (inactive); in [11] it was 88.3% (inactive). Further, the growth in [13] is 119% (inactive); in [14], 86.1% (inactive); in experiment [15], 96.9% (inactive); in experiment [16], 108% (inactive); in experiment [17] it was 112% (inactive).

On to `COC(=O)[C@]12CC[C@@H](C(/C=C/c3cccnc3)=N/O)[C@@H]1[C@H]1CC[C@@H]3[C@@]4(C)CC(=C/c5cccnc5)/C(=N/O)C(C)(C)[C@@H]4CC[C@@]3(C)[C@]1(C)CC2`, for which the growth in [1] was 11.4% (inactive); in [2] it was 1.81% (active); in [3] it was 39% (inactive); in experiment [4], 60.6% (inactive); in experiment [5], 40.8% (inactive); in [6], 64.7% (inactive). For the same compound, the growth in experiment [7] was 16.9% (inactive); in experiment [8], 37.4% (inactive); in experiment [9], 78.6% (inactive); in experiment [18] it was 33.6% (inactive); in [10] it was 27.3% (inactive); in [11], 22.8% (inactive). In addition, the growth is 36.2% (inactive) in [12]; 45.5% (inactive) in [13]; 25.6% (inactive) in experiment [14]; 18.9% (inactive) in experiment [15]; 37.7% (inactive) in [17].

With `COc1cccc(-c2nn(-c3ccccc3)cc2-c2ccnc(NCCCNS(=O)(=O)c3ccc(Br)cc3)c2)c1`, the growth in experiment [1] was 13.3% (inactive); in experiment [2], 34.5% (inactive); in experiment [3], 47.9% (inactive); in experiment [4], 88.2% (inactive); in experiment [5], 46.5% (inactive); in experiment [6], 64.8% (inactive). Also, the growth in experiment [7] is 47.6% (inactive); in [8], 58.8% (inactive); in [9], 66.2% (inactive); in [18] it was 42% (inactive); in [10], 18.5% (inactive); in [11], 73% (inactive). The growth is 54.3% (inactive) in [12]; 69.7% (inactive) in experiment [13]; 29.6% (inactive) in [14]; 40.8% (inactive) in experiment [15]; 44.1% (inactive) in experiment [17].

Regarding `Brc1ccc(Cn2nnnc2-c2ccn(-c3ccccc3)n2)cc1`, the growth in [1] is 56.4% (inactive); in experiment [2], 59.2% (inactive); in experiment [3], 110% (inactive); in [4], 32% (inactive); in experiment [5] it was 72.7% (inactive); in [6], 82.1% (inactive). For the same compound, the growth was 77.8% (inactive) in [7]; 86.8% (inactive) in experiment [8]; 77.7% (inactive) in [9]; 27.5% (inactive) in experiment [18]; 57.7% (inactive) in [10]; 76.8% (inactive) in experiment [11]. In addition, the growth in experiment [12] is 85% (inactive); in experiment [14], 77.7% (inactive); in experiment [15], 49.4% (inactive); in [16], 80.1% (inactive); in experiment [17], 80.6% (inactive).

Regarding `CCN1CCN(C(=O)[C@]23CCC(C)(C)C[C@@H]2C2=CC[C@@H]4[C@@]5(C)C/C(=C/c6ccncc6)C(=O)C(C)(C)[C@@H]5CC[C@@]4(C)[C@]2(C)CC3)CC1`, the growth was -29.1% (active) in experiment [1]; -32.1% (active) in experiment [2]; 7.29% (active) in experiment [3]; -20.4% (active) in experiment [4]; 6.7% (active) in experiment [5]; 16.2% (inactive) in experiment [6]. In addition, the growth in experiment [7] is -9.63% (active); in [8] it was -85.7% (active); in experiment [9] it was -23.6% (active); in experiment [18], -49.2% (active); in experiment [10], -2.08% (active); in experiment [11] it was -5.92% (active). Besides, the growth is -29.9% (active) in [12]; -54.1% (active) in experiment [13]; -53.6% (active) in experiment [14]; -92.4% (active) in experiment [15]; -39.9% (active) in experiment [17].
